Laboratory results published in the supplement of paper PMC6555819.

Test system: RARg homodimer (NR concentration 270 nM)
Assay: PBM binding z-score (relative to random genomic background probes); higher = stronger binding; sequences stand for … in GC…GCGATTGACAGCGTAGAATGAAGG
Procedure, shortened: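 Ligand-free nuclear receptor dimers were bound for 1 h to custom Agilent 4×180K protein-binding microarrays. Detection used antibodies against each partner (one per run). Binding z-scores rest on regression-normalized fluorescence, with random background probes as the reference.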

Sequence | PBM binding z-score
AGAATTAGGTTATTAAGATCAGGGAATTGCGGTC | 0.569
AGAACGAGGGCAAAGAGTTGATAGCACGGGTGGC | 1.69
TTACGAAGGTGAAGGTCGTTGATCCCTCTGTAGA | 1.26
CAGCCTAGGTCACGGCCAGTATAGGAGGAACGTT | 5.72
AGTCTAAGTTCATCTAGGTAACGTAAGATATGCT | 4.02
GCTGCTAGGTCAAATGATGGTCAGCTAAAGCTCG | 5.22
CAAACTAGGTCTAGAGGTCAAAGTCCGCTTCCCG | 4.46
CCGACTGGGGCATAAGGTTAACATAAGCCAGCCC | 1.34
AGAACGTGGGCACGCTGAGTTGATAGCAGAGTAG | -0.0604
CAAACTAGGTCACGAAAGGTCAAACTCGAATGAC | 9.05
GCGACTGGGGCATCCGCAGGTTACCATAACTTAA | 0.446
ATCTCTATGTAAAGTTCAGTGAAAGATCGATAGA | 2.29
TGAATGAGGTTATAAGATTAGGGAACGTTGCAAA | 1.01
GCGACTGGGGCATCAGCAGGTTACCACAACTTAA | 0.32
GCTATTAGTTGAAAGGGCAACTGAATGATTCTCG | 1.31
ATCTCTAGGTAAAGATAGTTCAGTGATTGCAAAT | 0.722
GGAAGGAGGGCATTCGAGTTGATAGCATGGCGAT | 1.34
CCTATCAGGCCAATCTGGGTCACTCAAGGCTTGA | 1.71
ACTAGCAGGCCAAGGGTCATTCAAGATTAGTCCG | 3.24
CCGAGTAGGTTATGGGGCATTCAAGCAACGGTGA | 0.579

Sequence | PBM binding z-score
TTTCAAAGTTCAAAGGTAACGTAAGTATCCACAC | 5.88
TCTAGCAGGCCAGAGGGTCGCTCAAGAGGTACGG | 0.0431
TATACAGGGTCAAAAGCCAGAGTACGAATGTCGA | 4.2
CCTCGGAGGACAACAGGAGGTCAGAGCCGCCAGA | 3.53
CCGACTGGGGCAAAGGTTACCTTACTCAGTACGA | 1.62
CGAACGAGAGCATGAGTTGATAGCAAATGCCGAT | 0.132
CCAGACAGGTGAAAGATAACTCAGTCTGGTACGC | 0.6
CCTATTAGTTGACCATAAGGGCAATCGAAGCTCG | 1.22
CCTTACGGATCAAGGTTATAGCACGGGTGGTACG | 0.518
TAGCCTAGGTCATCGGCCAGTATACCACGCGAAC | 4.72
CAAACTTGGTCAAGAGGTCAAAGTCCGCTTCCCG | 4.95
CGTCAATGTTCAAGGTAACGTAACAGAAAGCAGC | 0.453
GCTAGCAGGCCATTTGGGTCAATCAATGACGGGC | 1.21
CAAACTAGGTCAAGAGGTCATAGTCCGCTTCCCG | 7.08
GGAACGAGGGCAAGGTGATAGCAGAGTTTGATGG | 2.2
CCTCGGAGTACAACAGGAGGTCAGAGCTGCCAGA | 2.39
TAGCCTAGGTCATGCGGGCCAGTAGAGTGTCGGC | 4.71
TCATATAGGTAAATGCTAGATGAAAGTCCGATCT | 0.454
TCTTGTAGATCAATAGAGGTTAAGAACGTGCGCT | 0.716
TAGCCTAGGTCATGGGCCAGTCTACCACGCGAAC | 4.43
